For the assay, the system named is primary human hepatic stellate cells (donor 1). Kind of assay: scaled lipid accumulation score (0 = DMSO-like, 1 = nortriptyline-like); higher = stronger HSC inactivation (lipid re-accumulation), active = hit call of the paper. Particulars: 48 h.
Where [1] appears, read: library stock concentration: 6.8 mM.
Where [2] appears, read: library stock concentration: 10 mM.
Setting [3] is: library stock concentration: 3.33 mM.
Setting [4] is: library stock concentration: 1 mM.
The mark [5] stands for this setting: library stock concentration: 80 uM.
Where [6] appears, read: library stock concentration: 400 uM.
Where [7] appears, read: library stock concentration: 2 mM.
Where [8] appears, read: library stock concentration: 100 uM.

Where “and” joins values, the source holds several entries; their conditions need not be identical. Identical values can stand only once. Counter-ions that a name gives are not always drawn. Screen size: about 5,800 compounds; about 620 (11%) showed activity. The list comes from a sample in which actives are over-represented; it also holds similar structures and randomly drawn compounds. Unmarked numbers belong to inactive results.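 The calls were made as follows: active = score above a cut-off or among the top three wells of a plate; in these data no inactive exceeds 0.85.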

`COC(=O)Nc1nc2cc(C(=O)c3ccccc3)ccc2[nH]1` [Mebendazole]: the “scaled lipid accumulation score” value is at most 0. For the same compound, the “scaled lipid accumulation score” value under setting [1] is 0.082. Further, the “scaled lipid accumulation score” value under setting [2] is 0.402 and 0.071.
`COC(=O)Nc1nc2cc(C(=O)c3cccs3)ccc2[nH]1` [Nocodazole] [listing 1 of 2 here]: the “scaled lipid accumulation score” value runs as follows: under setting [3], 0.021; (library stock concentration: 6.6 mM) 0.262.
Consider `COC(=O)Nc1nc2cc(C(=O)c3ccccc3)ccc2[nH]1` [Mebendazol], for which the “scaled lipid accumulation score” value under setting [1] is 0.097.
Consider `COC(=O)Nc1nc2cc(C(=O)c3cccs3)ccc2[nH]1` [Nocodazole] [listing 2 of 2 here], for which the “scaled lipid accumulation score” value is 0.883 (active).
Take `CCCNS(=O)(=O)Nc1ncnc(OCCOc2ncc(Br)cn2)c1-c1ccc(Br)cc1` [Macitentan]: the “scaled lipid accumulation score” value is, setting by setting: under setting [3], at most -0.009; under setting [2], at most 0.
Regarding `CCCCCCCCCCCCC/C=C/[C@@H](O)[C@H](CO)N(C)C` [N,N-Dimethylsphingosine] [listing 1 of 2 here], under setting [4], the “scaled lipid accumulation score” value is 0.185.
Consider `CCCCCCCCCCCCC/C=C/[C@@H](O)[C@@H](N)CO` [Sphingosine], for which the “scaled lipid accumulation score” value under setting [4] was at most -0.021.
Take `CCCCCCCCCCCCC/C=C/[C@@H](O)[C@H](CO)N(C)C` [N,N-Dimethylsphingosine] [listing 2 of 2 here]: the “scaled lipid accumulation score” value under setting [4] is 0.965 (active).
For the compound `Nc1nc(NCC2CCC(CNS(=O)(=O)c3cccc4ccccc34)CC2)nc2ccccc12` (configuration not stated), the “scaled lipid accumulation score” value under setting [2] is 0.415.
Take `O=C(/C=C/c1ccc(/C=C/C(=O)Nc2ccc(C3=NCCN3)cc2)cc1)Nc1ccc(C2=NCCN2)cc1` [GW 4869 (hydrochloride hydrate)]: under setting [4], the “scaled lipid accumulation score” value is 0.115.
On the same count and under the same terms, with `CCCCC[C@H](O)/C=C/[C@H]1[C@H](O)CC(=O)[C@@H]1C/C=C/CCCC(=O)Oc1ccc(NC(C)=O)cc1` [Prostaglandin E2 p-acetamidophenyl ester] the figure was at most 0; with `C[C@@H](O)CCC[C@H](O)/C=C/C1=C(C/C=C\CCCC(=O)O)C(=O)CC1` [19(R)-hydroxy Prostaglandin B2], at most 0.
Consider `Fc1ccc([C@@H]2CCNC[C@H]2COc2ccc3c(c2)OCO3)cc1.O=C(O)/C=C\C(=O)O` [Paroxetine maleate], for which the “scaled lipid accumulation score” value under setting [2] was 1.14 (active).
`Fc1ccc([C@@H]2CCNC[C@H]2COc2ccc3c(c2)OCO3)cc1.O=C(O)/C=C\C(=O)O` [Paroxetine]: the “scaled lipid accumulation score” value under setting [2] is 1.02 (active).
For the compound `CN1CCC(c2c(O)cc(O)c3c(=O)cc(-c4ccccc4Cl)oc23)C1CO` (configuration not stated) [Riviciclib], the “scaled lipid accumulation score” value under setting [5] is 0.019, the “scaled lipid accumulation score” value under setting [6] was 0.272, the “scaled lipid accumulation score” value under setting [7] was at most -0.001 and the “scaled lipid accumulation score” value under setting [2] was 0.002.
With `COC(=O)/C=C/c1cc(O)ccc1O` [Methyl 2,5-dihydroxycinnamate], the “scaled lipid accumulation score” value under setting [2] is 0.182.
The same measure, in the same setting: with `CC#CCOC(=O)c1c(C)nc2sc3c(c2c1N)CCC(O)C3` (configuration not stated) [listing 1 of 2 here] the figure was 1.72 (active).
For the compound `CC#CCOC(=O)c1c(C)nc2sc3c(c2c1N)CCC(O)C3` (configuration not stated) [listing 2 of 2 here], the “scaled lipid accumulation score” value under setting [2] was 0.882 (active).
`Cc1cccc(C2CN(C)CCc3c2cc(O)c(O)c3Cl)c1` (configuration not stated): under setting [2], the “scaled lipid accumulation score” value was 0.086.
Regarding `CC[N+](C)(CC)CCOC(=O)C(O)(c1ccccc1)C1CCCCC1` (configuration not stated), the “scaled lipid accumulation score” value under setting [2] was at most 0.
Turning to `CCN(CC)CC#CCOC(=O)C(O)(c1ccccc1)C1CCCCC1` (configuration not stated) [Oxybutynin chloride], the “scaled lipid accumulation score” value is 0.397. Also, the “scaled lipid accumulation score” value under setting [3] was 0.234. Where the note is “library stock concentration: 5.1 mM”, the “scaled lipid accumulation score” value is 0.317. Besides, under setting [2], the “scaled lipid accumulation score” value is 0.48.
For `CCN(CC)CC#CCOC(=O)C(O)(c1ccccc1)C1CCCCC1.Cl` (configuration not stated) [Oxybutynin Chloride], the “scaled lipid accumulation score” value under setting [2] is 0.862 (active).
As to `CCCCC/C=C\C\C=C/C=C/C=C/[C@@H](SC[C@H](N)C(=O)NCC(=O)O)[C@@H](O)CCCC(=O)O` [Leukotriene D4], the “scaled lipid accumulation score” value under setting [8] is at most -0.014.
Regarding `N#Cc1cc([N+](=O)[O-])c2sc(C(N)=O)[n+]([O-])c2c1` [Polo-like Kinase Inhibitor II, BTO-1], the “scaled lipid accumulation score” value under setting [3] was at most 0.
In the case of `CCCCC/C=C\C=C\[C@@H](O)CCCCCCCC(=O)O`, under setting [8], the “scaled lipid accumulation score” value is at most -0.021.
In the case of `O=C(CN=C(c1ccccc1)c1ccccc1)OCc1ccccc1` [N-(diphenylmethylene) Glycine benzyl ester], the “scaled lipid accumulation score” value under setting [4] was 0.004.
Same read-out and setting: under `C#CCCCCCCCCCNC(=O)Oc1cccc(-c2cccc(C(N)=O)c2)c1` stands at most 0.
For `C=CC(=O)Nc1cccc(Oc2nc(Nc3ccc(N4CCN(C)CC4)cc3OC)ncc2Cl)c1`, the “scaled lipid accumulation score” value by setting is: under setting [5], at most 0; under setting [6], at most 0; under setting [7], 0.172; under setting [3], 0.507; under setting [2], 0.707 and 0.265.
For `C=CC(=O)Nc1cccc(Oc2nc(Nc3ccc(N4CCN(C)CC4)cc3)ncc2Cl)c1`, the “scaled lipid accumulation score” value under setting [3] was 0.415 and the “scaled lipid accumulation score” value under setting [2] was 0.711.
In the case of `COc1cc(N2CCC(N3CCN(C)CC3)CC2)ccc1Nc1ncc(Cl)c(Nc2ccccc2S(=O)(=O)C(C)C)n1`, the “scaled lipid accumulation score” value is at most 0 under setting [5], 0.087 under setting [6], 0.571 under setting [7] and 0.613 under setting [2].
As to `CCC(=O)Nc1cccc(Oc2nc(Nc3ccc(N4CCN(C)CC4)cc3OC)ncc2Cl)c1` [listing 1 of 3 here], the “scaled lipid accumulation score” value under setting [2] was 1.11 (active).
For `CCC(=O)Nc1cccc(Oc2nc(Nc3ccc(N4CCN(C)CC4)cc3OC)ncc2Cl)c1` [listing 2 of 3 here], the “scaled lipid accumulation score” value by setting is: under setting [5], at most -0.001; under setting [6], at most -0.001; under setting [7], at most -0.001; under setting [3], 0.472.
Turning to `CCC(=O)Nc1cccc(Oc2nc(Nc3ccc(N4CCN(C)CC4)cc3OC)ncc2Cl)c1` [listing 3 of 3 here], the “scaled lipid accumulation score” value under setting [2] is 0.997 (active).
As to `CCCCCCCCCCCC1N[C@H](C(=O)O)CS1` (some centres not stated), the “scaled lipid accumulation score” value under setting [4] was at most 0.
On the same count and under the same terms, under `CCCCC[C@H](O)/C=C/[C@@H]1[C@H](CCCCCCC(=O)O)[C@H](O)C[C@H]1O` [8-iso Prostaglandin F1.beta.] stands at most 0.
As for `Cc1[nH]ccc2c1[nH]c1cc(=O)ccc12` [Harmol hydrochloride monohydrate], the “scaled lipid accumulation score” value is 0.689.
Regarding `O=C(O)CCC/C=C\C[C@H]1C(=O)C=C[C@@H]1CC[C@@H](O)CCc1ccccc1` [17-phenyl trinor-13,14-dihydro Prostaglandin A2], the “scaled lipid accumulation score” value under setting [4] was at most 0.
With `CNCc1ccc(C)c(NC(=O)c2ccc(Nc3nc(-c4ccccc4)c4ccccc4n3)cc2)c1` [listing 1 of 2 here], under setting [3], the “scaled lipid accumulation score” value is 1.14 (active).
Take `Cc1cc(Nc2ccc(NC(=O)c3ccc(Nc4ccnc5ccccc45)cc3)cc2)nc(N)n1`: the “scaled lipid accumulation score” value is 0.147 under setting [3] and at most 0 under setting [2].
For `CNCc1ccc(C)c(NC(=O)c2ccc(Nc3nc(-c4ccccc4)c4ccccc4n3)cc2)c1` [listing 2 of 2 here], under setting [2], the “scaled lipid accumulation score” value is 0.17.

The values are drawn from the supplement of paper PMC9135407.
